High-throughput results (PubChem)
Shown are actives, neighbours in structure and some others; about 17% of the full set was active somewhere.
DT40 TDP1 CPT – growth inhibition of DT40 Tdp1-/-;hTDP1 cells with camptothecin (screen for TDP1 inhibitors). 420,000 tested, 12% active. AID 686979. Potency, µM (highest dose often 46.2 µM), inactives show top-dose activity change, negative = growth inhibition, most hits filed as inhibitors. chicken DT40 Tdp1-/-;hTDP1 cells + 20 nM CPT, ATP luminescence, 48 h; note: % is set by controls: 0 for no effect and ±100 for the full control effect; nearly all actives have a fitted effect of over 55% in size
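Cell growth measured by CellTiter-Glo luminescence after a minimum 48 h, 37 C compound exposure with 20 nM CPT in Tdp1-knockout DT40 cells stably expressing hTDP1, seeded 400/well; qHTS titration format.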
HT1080NT lethal – kills 2HG-producing HT-1080-NT fibrosarcoma cells | HT-1080-NT fibrosarcoma viability, CellTiter-Glo ATP luminescence, 48 h | Potency, µM (highest dose often 46.1 µM), for the others: at the highest dose activity, negative = less viability, hits mostly cytotoxic | 360,000 tested, 1.6% active;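 note: NT is the 2HG producing partner of a matched IDH1 knockdown line; 0% = DMSO-treated cells and -100% = media-only wells without cells; nearly all actives have a fitted effect of over 55% in size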
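Luminescent CellTiter-Glo readout after 48 hours of compound exposure at 37 degrees C defined viability of HT-1080-NT cells. Activity was normalized to DMSO wells and cell-free media wells; concentration-response curves were fitted and assigned curve classes.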
TGFb inhibitor – inhibitors of TGF-b signaling | HepG2 CAGA-GFP TGF-b/SMAD3 reporter, GFP fluorescence, 18 h; TGF-beta stimulated, 500 pg/mL final | Potency, µM (series often up to 46.1 µM), inactives show top-dose activity, negative = inhibition, hits mostly inhibitors | 410,000 tested, 1.2% active | AID 588855; note: % is set by controls: 0 for no effect and ±100 for the full control effect; nearly all actives have a fitted effect of over 65% in size
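Using HEPG2 CAGA-GFP reporter cells at 1000 cells/well, we pinned test compounds, stimulated with recombinant TGF-beta (500 pg/mL final) and measured total well GFP after 18 h.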
HepG2 tox-1 – kills HepG2 cells in TGF-b inhibitor counter-screen | HepG2 CAGA-GFP viability, ATP luminescence, 18 h | Potency, µM (doses to about 46.1 µM), inactives show at the highest dose activity change, negative = cytotoxicity, most hits filed as cytotoxic | 410,000 tested, 0.76% active
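CellTiter-Glo luminescence gave cytotoxicity after 18 hours at 37 degrees C. The cells were HepG2 CAGA-GFP in 1% FBS DMEM, stimulated with 500 pg/mL TGF-beta after compound addition. %Activity was normalised to no-cell wells (complete cell-killing) and DMSO (no toxicity), and curves were fitted and classified.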
DT40 TDP1 no CPT – qHTS for Inhibitors of human tyrosyl-DNA phosphodiesterase 1 (TDP1): qHTS in cells in absence of CPT | AID 686978, 2013 | DT40 Tdp1-/- hTDP1 cells, no CPT, ATP luminescence, 48 h | 420,000 tested, 15% active | Potency, µM (series often up to 46.2 µM), without a hit: at the highest dose activity change, negative = growth inhibition, hits mostly inhibitors; note: % is set by controls: 0 for no effect and ±100 for the full control effect; nearly all actives have a fitted effect of over 55% in size
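DT40 Tdp1-/-;hTDP1 cells, no CPT (DMSO vehicle only), 400 cells/well; compounds pin-transferred; ≥48 hr, 37 °C; CellTiter-Glo 30 min RT dark, luminescence read.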
HT1080 IDH1KD tx – HT-1080 IDH1 knockdown cell toxicity (counter line) | HT-1080 IDH1 knockdown viability, ATP luminescence, 48 h | Potency, µM (doses to about 46.1 µM), for the others: at the highest dose activity, negative = toxicity, most hits filed as cytotoxic | 360,000 tested, 2% active | AID 686971;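 note: 0% = DMSO wells and -100% = cell-free medium wells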
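Luminescent ATP read-out (CellTiter-Glo, 10 min at room temperature) after 48 h compound exposure at 37 °C gave viability of IDH1-knockdown HT-1080 cells. Activity was normalised to DMSO and cell-free wells, then fitted as concentration-response curves.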
TGFb confirm – TGF-b pathway inhibition, cherry-pick retest | HepG2 CAGA-GFP TGF-b reporter, GFP fluorescence, 18 h; cells stimulated with TGF-beta, 500 pg/mL | 1,600 tested, 63% active | shares compounds with TGFb inhibitor | Potency, µM (series often up to 46.1 µM), without a hit: at the top dose activity, negative = inhibition, most hits filed as inhibitors; note: % is set by controls: 0 for no effect and ±100 for the full control effect; nearly all actives have a fitted effect of over 65% in size
HepG2 tox-2 – toxic to HepG2 cells in TGF-b counterscreen; shares compounds with TGFb inhibitor; HepG2 CAGA-GFP viability, ATP luminescence, 18 h; cells stimulated with TGF-beta, 500 pg/mL; Potency, µM (highest dose often 46.1 µM), without a hit: top-dose activity, negative = cytotoxicity, most hits filed as inhibitors; 1,600 tested, 27% active; AID 720535; note: % is set by controls: 0 for no effect and ±100 for the full control effect; nearly all actives have a fitted effect of over 70% in size
CCL64 TGFb inh – blocks TGF-b signaling in CCL64 reporter cells | AID 720536 | Potency, µM (doses to about 46.1 µM), for the others: at the highest dose activity, negative = inhibition, usual class: inhibitors | CCL64 CAGA-GFP reporter, TGF-b stimulated, GFP fluorescence, 18 h | 1,600 tested, 41% active | shares compounds with TGFb inhibitor; note: nearly all actives have a fitted effect of over 65% in size
TGFb COP inh – validation of TGF-b inhibitors in HepG2 COP promoter reporter; shares compounds with TGFb inhibitor; HepG2 COP-GFP TGF-b reporter, GFP fluorescence, 18 h; cells stimulated by added recombinant TGF-beta; Potency, µM (doses to about 46.1 µM), without a hit: at the highest dose activity, negative = inhibition, hits mostly inhibitors; 1,600 tested, 3% active; note: nearly all actives have a fitted effect of over 70% in size
The depositor's hits bear a star; ? = inconclusive; . = not tested or not shown. Calls come from the whole dose curve; as a rule, active = well fitted curve in the direction sought with a large enough effect; inconclusive = small, poorly fitted or top-dose-only effect, or another doubt; inactive = no such curve, though single readings can be large; an effect the other way counts as inactive or inconclusive. Potency is the fitted concentration of half-maximal effect.

SMILES	DT40 TDP1 CPT	HT1080NT lethal	TGFb inhibitor	HepG2 tox-1	DT40 TDP1 no CPT	HT1080 IDH1KD tx	TGFb confirm	HepG2 tox-2	CCL64 TGFb inh	TGFb COP inh
CCN(CC)S(=O)(=O)c1cccc(NC(=O)CCSc2ccc(Cl)cc2)c1	16µM*	-26%	10µM*	7%	21µM*	-25%	21µM*	?	26µM*	26%
O=C(Nc1cccc(Cl)c1)Nc1cc(S(=O)(=O)N2CCCCC2)ccc1Cl	?	?	10µM*	2%	?	26µM*	4.1µM*	?	4.6µM*	73%
Cc1cc(NC(=O)CS(=O)(=O)c2cn(Cc3cccc(Br)c3)c3ccccc23)no1	26µM*	?	10µM*	-10%	?	21µM*	12µM*	-15%	?	31%
O=C(c1cc(S(=O)(=O)Nc2ccccc2F)c(Cl)cc1Cl)N1CCN(CCO)CC1	-21%	-3%	?	-12%	-15%	-1%	-2%	-1%	?	-2%
CCCCNC(=O)CSC1=Nc2ccccc2C2=NC(CCC(=O)NCc3ccccc3OC)C(=O)N12 (stereo unspecified)	?	.	11%	11%	?	.	.	.	.	.
OCCCn1c(C(CO)Nc2nc(-c3ccc(Cl)cc3)cs2)nc2ccccc21 (stereo unspecified)	?	-13%	18µM*	-29%	16µM*	-16%	15µM*	-29%	?	10%
Oc1c(N=Nc2nn[nH]n2)ccc2ccccc12	16µM*	?	4.5µM*	5.6µM*	16µM*	?	7.3µM*	15µM*	21µM*	?
O=C(Nn1c(SCc2ccc(F)cc2)nc2ccsc2c1=O)c1ccccc1	-25%	-2%	11µM*	-2%	?	-2%	16µM*	?	?	53%
Brc1ccc(-c2ccc(CNCCSc3nnnn3-c3ccccc3)o2)cc1	?	.	?	-49%	?	.	.	.	.	.
Cc1ccc(C(NC(=O)C2CCCCC2)c2c(O)ccc3ccccc23)cc1 (stereo unspecified)	16µM*	-23%	4.5µM*	1%	21µM*	?	7.3µM*	?	23µM*	35%
Cc1ccc(S(=O)(=O)N2CC=C(c3ccc(F)cc3)CC2)cc1	0%	-1%	3.2µM*	5%	?	-2%	?	-14%	1%	-13%
COc1ccc(-c2nc3ccc(Br)cn3c2Cc2ccccc2C(F)(F)F)cc1OC	?	?	?	-105%	?	?	.	.	.	.
CCCSc1nsc(NC(=O)Nc2ccc(F)cc2F)n1	5.2µM*	?	8.9µM*	-83%	4.1µM*	4%	6.5µM*	5.8µM*	7.3µM*	82%
Cc1ccc(S(=O)(=O)c2ccc([N+](=O)[O-])cn2)cc1	0.46µM*	2.6µM*	2.8µM*	7.1µM*	0.52µM*	4.6µM*	3.3µM*	2.9µM*	3.3µM*	5.2µM*
COc1cc(CNC(=O)Nc2cccn3nc(COCCO)nc23)cc(OC)c1OC	-15%	-1%	12%	-6%	2%	27%	.	.	.	.
CC1(Cc2cccc(C(F)(F)F)c2)C(=O)Nc2ccc(-c3ccc(F)c(Cl)c3)cc21 (stereo unspecified)	?	?	10µM*	10µM*	23µM*	?	?	18µM*	?	38%
CNc1c2cccc(C)c2nc2c(C(=O)NCCN(C)C)cccc12	0.18µM*	?	1.1µM*	-7%	0.18µM*	7.3µM*	0.58µM*	0.52µM*	1.3µM*	69%
CCOc1ccc(CNC(=O)CCc2c(C)nn(-c3ccc(N4CCOCC4)nn3)c2C)cc1	-16%	.	6%	-10%	-14%	.	.	.	.	.
Cc1cc(=S)n(-c2ccccc2)n1C	-18%	4%	-30%	-17%	-9%	14%	.	.	.	.
COc1ccc(S(=O)(=O)N2CCN(c3nc(-c4cccs4)nc4ccccc34)CC2)cc1OC	-23%	.	5%	3%	?	.	.	.	.	.
CCOC(=O)N=Nc1c2ccccc2c2nc3no[nH]c3nc12	0.41µM*	1.2µM*	0.71µM*	0.79µM*	1.3µM*	1µM*	0.65µM*	0.73µM*	1.3µM*	0.73µM*
Cc1ccccc1NC(=O)COC(=O)CCc1ccccc1	?	11%	7%	4%	-29%	10%	.	.	.	.
C/C(N)=C(/C#N)C(=O)CSc1nnnn1-c1ccc(C)cc1	?	1%	-29%	-16%	?	17%	.	.	.	.
CCCCN(CC)C(=O)CSc1nc2n[nH]c(C)c2c(=N)n1-c1cccc(C)c1	7.3µM*	-25%	7.1µM*	-30%	21µM*	-23%	?	-18%	?	11%
Cc1cc(C)nc(NNC(=O)c2ccccc2O)n1	?	3%	-9%	-49%	?	1%	.	.	.	.
